This is an account of results in PubChem BioAssay (Tox21).

Structures are written as SMILES. Several values for one entry are separate records, joined by “and”; a condition that tells them apart may be missing. Equal entries are not always repeated. Inconclusive results are not listed. More than one record can exist for a structure, and the calls need not agree. Activity calls are given as the source filed them. Unless noted, calls come from the whole dose curve; as a rule, active = well fitted curve in the direction sought with a large enough effect in the repeat runs; inconclusive = weak or mixed curves; inactive = no such curve, though single readings can be large; an effect the other way counts as inactive or inconclusive.

Assay [1] can be described thus: qHTS assay to identify aromatase inhibitors - cell viability counter screen (AID 743084).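 Note: cells stimulated with testosterone during compound exposure; nearly all actives have a fitted effect of over 55% in size.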 Note: potency is the fitted concentration of half-maximal effect.
Assay [2] deals with Aryl hydrocarbon receptor (Homo sapiens) (UniProt P35869). In words: qHTS assay to identify small molecule that activate the aryl hydrocarbon receptor (AhR) signaling pathway (AID 743085).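 Note: HG2L7.5c1 human HepG2 liver cells with stably integrated DRE-driven firefly reporter; series mostly up to about 70 µM; nearly all actives have a fitted effect of over 15% in size.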 In a few lines: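 Reporter assay in engineered HepG2 line HG2L7.5c1, whose plasmid carries twenty dioxin responsive elements upstream of firefly luciferase. Treatment lasted 24 h at 37C; ONE-Glo luminescence gauged induction.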
Sequence of Aryl hydrocarbon receptor (Homo sapiens) (P35869 whole entry, looked up): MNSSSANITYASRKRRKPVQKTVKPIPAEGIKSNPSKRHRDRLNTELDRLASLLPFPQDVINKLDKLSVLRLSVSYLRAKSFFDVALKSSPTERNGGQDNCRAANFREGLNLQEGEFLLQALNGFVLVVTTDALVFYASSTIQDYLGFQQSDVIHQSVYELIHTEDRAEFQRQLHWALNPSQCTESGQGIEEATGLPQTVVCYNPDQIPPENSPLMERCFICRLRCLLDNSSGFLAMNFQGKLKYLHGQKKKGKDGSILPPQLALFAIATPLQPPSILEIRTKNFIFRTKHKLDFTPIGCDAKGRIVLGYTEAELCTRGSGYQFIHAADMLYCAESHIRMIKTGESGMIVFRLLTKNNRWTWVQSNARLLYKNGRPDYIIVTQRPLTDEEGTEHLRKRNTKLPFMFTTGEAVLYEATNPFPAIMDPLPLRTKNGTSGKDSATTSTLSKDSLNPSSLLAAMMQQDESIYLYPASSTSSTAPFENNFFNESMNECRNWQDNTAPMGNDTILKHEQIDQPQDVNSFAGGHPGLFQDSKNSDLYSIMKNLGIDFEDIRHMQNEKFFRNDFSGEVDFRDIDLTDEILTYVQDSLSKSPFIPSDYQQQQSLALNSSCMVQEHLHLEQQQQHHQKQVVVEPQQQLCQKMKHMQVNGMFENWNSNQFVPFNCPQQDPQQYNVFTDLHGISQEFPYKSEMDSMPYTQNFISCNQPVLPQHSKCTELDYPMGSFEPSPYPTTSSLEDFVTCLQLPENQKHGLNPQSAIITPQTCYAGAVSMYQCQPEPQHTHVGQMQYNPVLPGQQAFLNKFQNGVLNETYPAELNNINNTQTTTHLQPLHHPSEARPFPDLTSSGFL

Assay [3] addresses Peroxisome proliferator-activated receptor gamma (Homo sapiens) (UniProt P37231). In words: qHTS assay to identify small molecule agonists of the peroxisome proliferator-activated receptor gamma (PPARg) signaling pathway (AID 743094; active = well fitted activation curve with a large enough effect in the signal ratio in the repeat runs, not every such curve was filed as active; the % refers to the signal ratio; note: potency is the fitted concentration of half-maximal effect). In a few lines:
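Quantitative HTS agonist mode: stable HEK293H line with UAS-beta-lactamase reporter under PPARg control, 17 h compound exposure at 37C, fluorescence after 1 h FRET substrate loading at room temperature.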
For orientation: Quantitative high-throughput screening tests each substance at several concentrations.

Assay [4] has the same target. In words: qHTS assay to identify small molecule antagonists of the peroxisome proliferator-activated receptor gamma (PPARg) signaling pathway (AID 743191; calls by dose curve; note: nearly all actives have a fitted effect of over 30% in size; note: potency is the fitted concentration of half-maximal effect). A digest of the protocol:
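Beta-lactamase reporter under UAS control in HEK293H PPARg-bla cells; compound treatment 17 h at 37C. Read-out: fluorescence intensity after 1 h room-temperature incubation with LiveBLAzer B/G FRET substrate.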

Assay [5] can be described thus: qHTS assay to identify small molecule antagonists of the peroxisome proliferator-activated receptor gamma (PPARg) signaling pathway - cell viability counter screen (AID 743194). Note: nearly all actives have a fitted effect of over 55% in size. Note: potency is the fitted concentration of half-maximal effect. In a few lines:
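Viability was measured as CellTiter-Glo luminescence in GeneBLAzer PPARg UAS-bla HEK293H cells. These cells had been exposed 17 h at 37 C to compounds together with rosiglitazone at 50 nM final, with the beta-lactamase readout taken in the same wells.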

The nature of assay [6]: qHTS assay for small molecule agonists of the antioxidant response element (ARE) signaling pathway - cell viability counter screen (AID 743203; calls by dose curve; note: nearly all actives have a fitted effect of over 55% in size; note: potency is the fitted concentration of half-maximal effect). In a few lines:
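Seeded at 2,000 cells/well, ARE-bla HepG2 cells were incubated 5 hrs before compound addition. After 16 hrs of treatment at 37C with 5% CO2, CellTiter-Glo reagent was added and luminescence read 30 min later.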

Assay [7] is described as follows: qHTS assay for small molecule activators of the heat shock response signaling pathway - cell viability counter screen (AID 743209). Note: nearly all actives have a fitted effect of over 50% in size. Note: potency is the fitted concentration of half-maximal effect. In a few lines:
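First, HSE-bla HeLa cells were seeded at 1500 cells/well and kept overnight at 37 C. Next, compounds were pinned in and incubated 5 h. After the FRET substrate step, CellTiter-Glo was added and luminescence read 30 min later.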

Assay [8] is described as follows: qHTS assay for small molecule activators of the heat shock response signaling pathway (AID 743210; active = well fitted activation curve with a large enough effect in the signal ratio in the repeat runs, with a control signal flat, not every such curve was filed as active; the % refers to the signal ratio;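 note: HeLa cells with beta-lactamase reporter driven by heat shock elements; series mostly up to about 63 µM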). A digest of the protocol: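 HeLa HSE-bla cells, overnight plating; cpd in DMSO 5 h, 37 C; LiveBLAzer B/G FRET substrate 2.5 h RT; fluorescence intensity read.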
Assay [9] in a line: qHTS assay to identify small molecule agonists of the peroxisome proliferator-activated receptor delta (PPARd) signaling pathway - cell viability counter screen (AID 743211). Note: nearly all actives have a fitted effect of over 55% in size. Note: potency is the fitted concentration of half-maximal effect. A digest of the protocol: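 Multiplexed format: after the 2 h room-temperature LiveBLAzer B/G FRET step, CellTiter-Glo was added to the same wells. Luminescence after 30 min gave cell viability; compound exposure was 17 h at 37C.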

Assay [10] has as its target Peroxisome proliferator-activated receptor delta (Homo sapiens) (UniProt Q03181). In words: qHTS assay to identify small molecule agonists of the peroxisome proliferator-activated receptor delta (PPARd) signaling pathway (AID 743212; calls by dose curve). In a few lines:
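HEK293H PPARd-bla cells; 5 h preincubation 37 C/5% CO2; compound (DMSO) 37 C; LiveBLAzer B/G FRET substrate 2 h RT; fluorescence intensity.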

Assay [11] is described as follows: qHTS assay to identify small molecule antagonists of the peroxisome proliferator-activated receptor delta (PPARd) signaling pathway - cell viability counter screen (AID 743213). Note: nearly all actives have a fitted effect of over 50% in size. Note: potency is the fitted concentration of half-maximal effect. In a few lines: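 Agonist-stimulated (L165041, 300 nM final) HEK293H PPARd UAS-bla cells are exposed to compounds for 17 h at 37 C, and ATP-based luminescence (CellTiter-Glo) from the same wells reports cytotoxicity.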

Assay [12] concerns the target Peroxisome proliferator-activated receptor delta (Homo sapiens) (UniProt Q03181). In words: qHTS assay to identify small molecule antagonists of the peroxisome proliferator-activated receptor delta (PPARd) signaling pathway (AID 743215; active = well fitted inhibition curve with a large enough effect in the signal ratio in the repeat runs, not every such curve was filed as active; the % refers to the signal ratio; note: potency is the fitted concentration of half-maximal effect). In a few lines: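 Inhibition of L165041-driven (300 nM final) PPARd signaling is scored in HEK293H UAS-bla cells. Exposure lasts 17 h at 37 C; beta-lactamase activity is then read by FRET substrate fluorescence after 2 h at room temperature.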

Assay [13] addresses Bile acid receptor (Homo sapiens) (UniProt Q96RI1). In words: qHTS assay to identify small molecule antagonists of the farnesoid-X-receptor (FXR) signaling pathway (AID 743217; active = well fitted inhibition curve with a large enough effect in the signal ratio in the repeat runs, not every such curve was filed as active; the % refers to the signal ratio; note: potency is the fitted concentration of half-maximal effect). A digest of the protocol: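 Antagonist mode against 50 uM (final) chenodeoxycholic acid stimulation in FXR-bla HEK 293T cells, 16 h at 37 °C. Inhibition detected as reduced beta-lactamase activity via LiveBLAzer B/G FRET fluorescence after 2 h at room temperature.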

Assay [14] in a line: qHTS assay to identify small molecule agonists of the farnesoid-X-receptor (FXR) signaling pathway - cell viability counter screen (AID 743218). Note: nearly all actives have a fitted effect of over 45% in size. Note: potency is the fitted concentration of half-maximal effect. In a few lines:
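Cytotoxicity counter-screen run in parallel, same wells: FXR-UAS-bla HEK 293T cells dosed 16 h at 37 C, viability read by CellTiter-Glo luminescence after 30 min at room temperature.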

For assay [15], the target named is Bile acid receptor (Homo sapiens) (UniProt Q96RI1). In words: qHTS assay to identify small molecule agonists of the farnesoid-X-receptor (FXR) signaling pathway (AID 743220; active = well fitted activation curve with a large enough effect in the signal ratio in the repeat runs, not every such curve was filed as active; the % refers to the signal ratio). A digest of the protocol:
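Beta-lactamase reporter under UAS control in GeneBLAzer FXR HEK 293T cells (5000/well) measured with LiveBLAzer FRET substrate after 2 h at room temperature. Compound exposure lasted 16 h at 37C.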

The nature of assay [16]: qHTS assay to identify small molecule antagonists of the farnesoid-X-receptor (FXR) signaling pathway - cell viability counter screen (AID 743221; active = well fitted cell-killing curve with a large enough effect in the repeat runs, not every such curve was filed as active; note: nearly all actives have a fitted effect of over 50% in size; note: potency is the fitted concentration of half-maximal effect). In a few lines:
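CellTiter-Glo, 30 min RT, luminescence; same wells as the LiveBLAzer FRET read. Cells: FXR-UAS-bla HEK 293T. Treatment: compound with chenodeoxycholic acid 50 uM final, 16 h at 37 C.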

Assay [17] concerns the target Vitamin D3 receptor (Homo sapiens) (UniProt P11473). In words: qHTS assay to identify small molecule agonists of the vitamin D receptor (VDR) signaling pathway (AID 743222; calls by dose curve). In a few lines: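 Quantitative HTS agonist-mode screen: compounds in DMSO were pin-transferred onto VDR-bla cells and incubated 16 h at 37C, 5% CO2. Reporter activity was detected with LiveBLAzer B/G FRET substrate after 2 h at room temperature.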

Assay [18] shares this target. In words: qHTS assay to identify small molecule antagonists of the vitamin D receptor (VDR) signaling pathway (AID 743223; active = well fitted inhibition curve with a large enough effect in the signal ratio in the repeat runs, not every such curve was filed as active; the % refers to the signal ratio). In a few lines:
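After VDR-bla cells are plated and left 4 h at 37C, DMSO-dissolved compounds and 3 nM (final) calcitriol agonist are added. Incubation continues 16 h at 37C; FRET beta-lactamase substrate then develops 2 h at room temperature.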

Assay [19] can be described thus: qHTS assay for small molecule agonists of the antioxidant response element (ARE) signaling pathway (AID 743202; active = well fitted activation curve with a large enough effect in the signal ratio in the repeat runs, not every such curve was filed as active; the % refers to the signal ratio). In a few lines: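 Quantitative high-throughput format in HepG2 cells bearing an integrated ARE-beta-lactamase reporter. Compound exposure lasted 16 h at 37 C, and fluorescence was read 2 h after adding LiveBLAzer B/G substrate at room temperature.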

Sequence of Bile acid receptor (Homo sapiens) (Q96RI1 whole entry, looked up): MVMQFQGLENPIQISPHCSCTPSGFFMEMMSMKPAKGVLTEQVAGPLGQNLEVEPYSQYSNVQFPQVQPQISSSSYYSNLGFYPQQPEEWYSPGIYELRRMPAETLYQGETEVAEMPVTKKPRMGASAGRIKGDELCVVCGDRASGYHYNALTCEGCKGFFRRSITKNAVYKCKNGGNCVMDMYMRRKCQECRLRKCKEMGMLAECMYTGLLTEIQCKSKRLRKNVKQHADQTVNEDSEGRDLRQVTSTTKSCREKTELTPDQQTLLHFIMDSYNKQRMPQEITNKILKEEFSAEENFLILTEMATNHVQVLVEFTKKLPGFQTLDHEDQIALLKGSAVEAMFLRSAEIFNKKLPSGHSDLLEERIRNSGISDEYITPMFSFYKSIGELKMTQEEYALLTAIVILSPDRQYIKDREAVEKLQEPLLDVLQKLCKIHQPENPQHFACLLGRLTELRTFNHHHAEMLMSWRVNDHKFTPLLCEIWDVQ
Sequence of Peroxisome proliferator-activated receptor delta (Homo sapiens) (Q03181 whole entry, looked up): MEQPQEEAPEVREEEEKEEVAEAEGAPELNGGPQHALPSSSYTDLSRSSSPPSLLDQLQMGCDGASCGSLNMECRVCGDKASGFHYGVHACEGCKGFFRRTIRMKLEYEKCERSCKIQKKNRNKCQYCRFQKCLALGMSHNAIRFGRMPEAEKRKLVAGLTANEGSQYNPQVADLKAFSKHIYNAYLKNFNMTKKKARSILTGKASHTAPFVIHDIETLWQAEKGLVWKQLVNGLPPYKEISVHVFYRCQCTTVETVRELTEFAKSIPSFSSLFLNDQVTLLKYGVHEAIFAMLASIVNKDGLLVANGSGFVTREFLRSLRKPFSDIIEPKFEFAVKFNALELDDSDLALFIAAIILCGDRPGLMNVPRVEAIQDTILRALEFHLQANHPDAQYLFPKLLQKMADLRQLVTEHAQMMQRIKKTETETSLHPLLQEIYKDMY
Sequence of Peroxisome proliferator-activated receptor gamma (Homo sapiens) (P37231 whole entry, looked up): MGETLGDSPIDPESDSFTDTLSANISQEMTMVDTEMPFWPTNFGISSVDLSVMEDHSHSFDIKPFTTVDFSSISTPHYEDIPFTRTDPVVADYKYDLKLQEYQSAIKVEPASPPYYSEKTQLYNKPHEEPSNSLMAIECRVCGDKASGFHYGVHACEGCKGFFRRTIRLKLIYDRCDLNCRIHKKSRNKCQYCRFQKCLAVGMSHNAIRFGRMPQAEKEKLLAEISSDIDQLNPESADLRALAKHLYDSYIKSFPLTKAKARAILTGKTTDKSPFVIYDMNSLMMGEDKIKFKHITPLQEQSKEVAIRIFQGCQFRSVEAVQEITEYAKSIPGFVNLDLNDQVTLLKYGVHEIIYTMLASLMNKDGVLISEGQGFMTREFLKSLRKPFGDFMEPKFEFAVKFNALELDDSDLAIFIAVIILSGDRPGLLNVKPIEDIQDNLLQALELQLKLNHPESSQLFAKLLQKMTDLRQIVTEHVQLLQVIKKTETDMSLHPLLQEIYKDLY
Sequence of Vitamin D3 receptor (Homo sapiens) (P11473 whole entry, looked up): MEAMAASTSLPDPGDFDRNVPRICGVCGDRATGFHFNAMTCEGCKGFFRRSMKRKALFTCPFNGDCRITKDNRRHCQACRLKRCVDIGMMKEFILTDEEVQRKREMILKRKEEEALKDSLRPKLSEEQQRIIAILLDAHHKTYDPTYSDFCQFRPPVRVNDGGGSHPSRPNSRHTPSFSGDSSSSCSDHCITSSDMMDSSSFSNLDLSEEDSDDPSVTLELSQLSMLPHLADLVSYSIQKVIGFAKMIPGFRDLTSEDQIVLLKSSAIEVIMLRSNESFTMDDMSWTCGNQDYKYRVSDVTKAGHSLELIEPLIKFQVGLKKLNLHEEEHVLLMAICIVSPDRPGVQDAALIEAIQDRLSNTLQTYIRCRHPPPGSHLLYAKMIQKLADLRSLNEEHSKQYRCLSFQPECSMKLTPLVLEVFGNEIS

Regarding `C(=C/c1ccccc1)/c1ccccc1`, the Potency result in assay [1], in assay [2], in [3], in assay [4], in [5] and in assay [6] was “inactive” each time. Also, the Potency entry in assay [7], in [8], in [9], in assay [11], in assay [12] and in assay [13] was “inactive” each time. In addition, the Potency entry in [14], in [15], in assay [16], in [17] and in [18] was “inactive” each time. Besides, the call in assay [10] was inactive.
For the molecule `COc1ccc2sc(C(=O)Nc3nnn[nH]3)c(OC(C)C)c2c1`, the Potency entry in assay [1], in assay [2], in [6], in assay [8], in assay [11] and in [15] was “inactive” each time. Also, in assay [16], the Potency result was “inactive”. Also, the Potency in assay [3] is 5.47 µM (active).
In the case of `CC(C)=C1CC[C@@H](C)CC1=O`, the Potency entry in assay [1], in assay [2], in [3], in [4], in assay [5] and in assay [19] was “inactive” throughout. Moreover, the Potency entry in assay [6], in assay [7], in assay [8], in assay [9], in assay [11] and in assay [12] was “inactive” throughout. Moreover, the Potency entry in assay [14], in assay [16], in [17] and in assay [18] was “inactive” throughout. The outcome in [10] was inactive.
As for `C[C@@H]1CC[C@H]2C(C)(C)[C@H]3C[C@@]12CC[C@@]3(C)O`, the Potency result in assay [1], in assay [2], in assay [3], in assay [5], in [19] and in [6] was “inactive” each time. The Potency entry in assay [11], in assay [12], in [13], in assay [15] and in assay [16] was “inactive” in each case. Moreover, the outcome in assay [10] was inactive.
On to `O=C(O)CCCCCCC(=O)O`, for which the Potency result in assay [1], in assay [2], in [3], in assay [4], in assay [5] and in assay [19] was “inactive” in each case. In addition, the Potency result in assay [6], in [7], in assay [8], in assay [9], in [11] and in assay [13] was “inactive” throughout. In addition, the Potency entry in assay [14], in assay [16], in assay [17] and in assay [18] was “inactive” each time.
Turning to `CSc1ccc2c(c1)N(CCC1CCCCN1C)c1ccccc1S2` (stereo not drawn), the Potency in assay [1] is 21.6 µM (active); in assay [5], 38.7 µM (active) and 15 µM (active); in assay [6], 27.2 µM (active) and 23.7 µM (active); in [7], 54.7 µM (active) and 29.8 µM (active); in [9], “inactive and 9.44 µM (active)”; in [11], 21.8 µM (active) and 13.3 µM (active). In addition, the Potency in assay [12] was 26.6 µM (active); in [16], 38.7 µM (active) and 29.8 µM (active). Also, the Potency result in assay [2] and in assay [17] was “inactive” throughout. Further, the outcome in assay [10] was inactive.
Take `CCCCCCCCCCCCCCCC`: the Potency result in [1], in assay [2], in assay [3], in [4], in assay [5] and in assay [6] was “inactive” in each case. Further, the Potency entry in assay [7], in assay [8], in assay [9], in assay [11], in [12] and in [14] was “inactive” in each case. In addition, in [16], the Potency result was “inactive”. The molecule was classed as inactive in assay [10].
As for `CO[C@H]1C=CO[C@@]2(C)Oc3c(C)c(O)c4c(O)c(cc(O)c4c3C2=O)NC(=O)/C(C)=C\C=C/[C@H](C)[C@H](O)[C@@H](C)[C@@H](O)[C@@H](C)[C@H](OC(C)=O)[C@@H]1C`, the Potency entry in assay [1] was “inactive and 13.8 µM (active)”. The Potency entry in assay [2], in assay [3], in [5], in assay [6], in [7] and in [8] was “inactive” in each case. The Potency result in [9], in assay [16] and in [18] was “inactive” each time. For the same molecule, the outcome in [10] was inactive.
`CC1=C(/C=C/C(C)=C/C=C/C(C)=C/C(=O)Nc2ccc(O)cc2)C(C)(C)CCC1`: the Potency in assay [1] was 26.6 µM (active) and 28 µM (active); in assay [4], 71 µM (active); in assay [6], 44.4 µM (active); in [7], 20 µM (active) and 33.5 µM (active); in assay [9], 3.56 µM (active) and 4.73 µM (active); in assay [11], 12.6 µM (active) and 7.5 µM (active). Besides, the Potency in assay [14] is 44.8 µM (active) and 11.9 µM (active); in assay [16] it was 56.4 µM (active) and 26.6 µM (active). In addition, the Potency result in assay [2] and in assay [5] was “inactive” in each case.
`CCCCCCCCCCCCOC(=O)c1cc(O)c(O)c(O)c1`: the Potency was 30.5 µM (active) and 61.1 µM (active) in assay [1]; 43.6 µM (active) in assay [5]; 68.3 µM (active) and 61.1 µM (active) in assay [6]; 13.7 µM (active) and 49 µM (active) in [7]; 34.5 µM (active) and 43.6 µM (active) in [9]; 34.5 µM (active) and 54.9 µM (active) in assay [11]. The Potency in [13] was 54.9 µM (active); in assay [14], 43.5 µM (active); in [16], 38.7 µM (active) and 19.5 µM (active). For the same molecule, in [2], the Potency entry is “inactive”.
Take `CN(C)CCCN1c2ccccc2Sc2ccc(C(F)(F)F)cc21`: the Potency entry in assay [1], in assay [2], in assay [7], in assay [8], in assay [15] and in assay [17] was “inactive” in each case. Besides, the Potency is 29.8 µM (active) in assay [6], 29.8 µM (active) in assay [9] and 11.9 µM (active) in [14].
As for `CCCCCCCCCCCCN(CCO)CCO`, the Potency in [1] is 48.4 µM (active); in assay [5], 54.7 µM (active); in assay [6], 54.3 µM (active); in [7], 54.7 µM (active); in [9], 38.7 µM (active); in assay [11], 48.8 µM (active). Moreover, in assay [2], the Potency entry was “inactive”.
